# Test results published in ChEMBL document CHEMBL3988442, “University of Dundee, Small-Polar-MMV Screening Library” (2021).
# Screen size: about 48,000 compounds; about 13,000 (27%) showed an effect of 50% or more. The list shows a part of the results.
# Tested on: Wolbachia pipientis
# Assay: Anti-Wolbachia Cell-Based Screen
# Format: functional
# Parameters: scale not given: in the data most compounds retested in dose-response had high values
# Conditions: 5 µM
row,SMILES,Percent Effect [%]
1,CC(NC(=O)N(C)Cc1ccncc1)c1nncn1C (configuration not stated),2.48
2,Cc1ccc(N2N=C(C(=O)O)S(=O)(=O)c3cccnc32)cc1,88.09
3,CC(C)=CCC1(C(=O)O)CCCN(c2ccnc(N)n2)C1 (configuration not stated),0.6776
4,CO[C@H]1CN(Cc2cc(F)ccc2F)CC[C@@]12CCCO2,118.4
5,CC(NC1(CNS(C)(=O)=O)CCOCC1)c1ccccc1 (configuration not stated),3.887
6,Cc1csc(N2CCCN(C(=O)c3nccnc3N)CC2)n1,0.5076
7,NC(=O)c1ccc(CNCC2CCN(CCO)CC2)cc1,2.18
8,CN(Cc1ccon1)C(=O)C1CC(=O)N(Cc2ccncc2)C1 (configuration not stated),7.553
9,COc1cc(N2CCC3(CCN(C(=O)c4cccnc4)CC3)C2)ncn1.O=C(O)C(F)(F)F,-2.068
10,CCOCCNS(=O)(=O)c1ccc2c3c1CCCN3C(=O)CO2,17.61
11,O=C1CC(NS(=O)(=O)NCc2ccccc2)CN1c1ccccc1Cl (configuration not stated),6.599
12,COc1ccc(CCNC(=O)NC2CCCC2)cc1OC,1.175
13,Cc1nn(C)c(C)c1C1CCCN1C(=O)c1ccnc(N(C)C)c1 (configuration not stated),114
14,CN(C)c1ncc2c(n1)N(C)CCN(CC1CC1)C2=O,109.4
15,Cc1nccc([C@H]2C[C@@H]3CCN(S(C)(=O)=O)C[C@H]3O2)n1,116.1
16,OC(CN(Cc1ccccc1)Cc1ccccn1)c1cccs1 (configuration not stated),-16.67
17,Cc1cc(CN2CCN(CC3CC3)[C@@H]3CS(=O)(=O)C[C@@H]32)cc(C)c1O,22.76
18,CN(Cc1ccccc1)C(=O)c1cc2c(c(S(N)(=O)=O)c1)CCC2,-0.2198
19,O=S(=O)(CCCN1CCCC(Cn2cncn2)C1)c1ccccc1 (configuration not stated),92.49

row,SMILES,Percent Effect [%]
1,CCOc1ccc(CC(CNC(=O)c2ccc(C)o2)C(N)=O)cc1 (configuration not stated),-14.58
2,O=C(Cn1cnnn1)N1CCCCC1Cn1cccn1 (configuration not stated),-6.209
3,CCCN1CCCC1c1ccc(C(=O)N2CCOCC2)s1 (configuration not stated),-8.147
4,CC(=O)N1CCCC(C(=O)NCCc2ccc(F)c(Br)c2)C1 (configuration not stated),78.71
5,Cc1cc(CN2CCN(CC(O)C(C)(C)C)CC2)no1 (configuration not stated),-2.656
6,O=C(C1CCCO1)N1CCCn2c(nnc2Cn2ccnc2)C1.O=C(O)C(F)(F)F (configuration not stated),-15.24
7,COCc1nn(C)c2c1CN(C(=O)c1ccno1)CC2,7.505
8,O=S(=O)(Cc1ccccc1Cl)NC(CO)c1ccco1 (configuration not stated),-8.194
9,COCCOCC(=O)NC(C#N)c1cccc(Cl)c1Cl (configuration not stated),-5.462
10,Cc1cn(CC(=O)NC2CCN(C(C)C)CC2)c2ccccc12,-15.19
11,Cn1cc(-c2cnc(N3CCCC3)nc2)cc1C(=O)O,-13.43
12,COC1CN(C(=O)CC(C)(C)C)CCC(=O)N(C)c2ccccc21 (configuration not stated),105.9
13,CC(C)CCNC(=O)c1ccc(-c2ccco2)[nH]c1=O,11.73
14,Cc1cc(F)ccc1S(=O)(=O)NCC(O)c1cccn1C (configuration not stated),-4.916
15,O=C(c1ccc2c(c1)OCO2)N1CCCC(n2cccn2)C1 (configuration not stated),4.266
16,CC(C)OC(=O)CC(NC(=O)CCn1cccn1)c1ccccc1 (configuration not stated),-19.71
17,CC(C)C(CNC(=O)Nc1cn[nH]c1)N1CCOCC1 (configuration not stated),97.51
18,COCC(=O)N1CCc2nc(C(=O)Nc3cccnc3)sc2CC1,1.921
19,Cc1cc(C)n(CC(C)CNC(=O)CCc2ccco2)n1 (configuration not stated),10.87

row,SMILES,Percent Effect [%]
1,CC1(C(=O)NCc2ccsc2)CCOCC1,107.3
2,CCn1cnnc1CNC(=O)N(C)Cc1cccc(Cl)c1Cl,-4.031
3,CNC(=O)[C@@H]1COC[C@H]2CN(C(=O)c3ccc(OC)cc3)C[C@H]21,-23.66
4,CCS(=O)(=O)N1CCOC2(COCCN(c3nccs3)C2)C1 (configuration not stated),11.05
5,Cc1nc2c(c(C)c1CC(=O)NCc1ccc(F)cc1)c(=O)[nH]n2C,91.6
6,CN(C)C(=O)N1C[C@@H]2CC[C@H](C1)N(Cc1nnc(-c3ccco3)o1)C2,70.33
7,CC(=O)c1cc(CC(=O)NCc2cccc(F)c2F)cs1,-6.344
8,CS(=O)(=O)NCCC(=O)N1CCCC1c1noc(C2CC2)n1 (configuration not stated),-8.062
9,CC(NCc1nnc2n1CCCC2)c1nc(Cc2ccccc2)no1 (configuration not stated),8.593
10,Cc1nc(CN2C(=O)CC[C@@H]3[C@H]2CCN3C(=O)c2ccc[nH]2)cs1,-9.626
11,CC(C)N1CCC(NCc2cccnc2N(C)C)CC1,4.897
12,O=C(O)C(F)(F)F.O=C(c1ccccc1F)N1C[C@@H]2COC[C@]2(COCc2cccnc2)C1,3.343
13,CC(NC(=O)NCc1cccc(N2CCCC2=O)c1)c1ccccc1 (configuration not stated),10.19
14,O=C(O)C(F)(F)F.O=C(O)C(F)(F)F.c1ccc(OC2COC3(CCN(CC4CC4)CC3)C2)nc1 (configuration not stated),-30.37
15,CCOCC(=O)N(Cc1ccccn1)Cc1ccccc1C,-6.914
16,CCC(=O)N1CCC2(CC1)C(=O)N(C)CCN2Cc1csc(C)n1.O=C(O)C(F)(F)F,115.6
17,c1cc(-c2c[nH]c([C@@H]3COCCN3Cc3csnn3)n2)ccn1,7.154
18,CN(C)CCn1c2c(ccc1=O)CC(NC(=O)c1ccsc1)CC2.O=C(O)C(F)(F)F (configuration not stated),112.1
19,Cc1ccc(N(C)[C@@H]2CC[C@@H]3CN(C(=O)CC4CCOCC4)C[C@@H]32)nn1,152.8
